The compounds below were run against Solute carrier family 2, facilitated glucose transporter member 1 (Homo sapiens) (UniProt P11166) (assay: ST_JUDE_LEISH: Cytotoxicity at 2uM final concentration against transgenic Leishmania Mexicana promastigotes LmGLUT1 that are glucose transport deficient and complemented with the human glucose transporter GLUT1. Activity is measured by DNA content using SYBR green in vitro).
Type: functional

Chain of Solute carrier family 2, facilitated glucose transporter member 1 (Homo sapiens) (P11166 whole entry): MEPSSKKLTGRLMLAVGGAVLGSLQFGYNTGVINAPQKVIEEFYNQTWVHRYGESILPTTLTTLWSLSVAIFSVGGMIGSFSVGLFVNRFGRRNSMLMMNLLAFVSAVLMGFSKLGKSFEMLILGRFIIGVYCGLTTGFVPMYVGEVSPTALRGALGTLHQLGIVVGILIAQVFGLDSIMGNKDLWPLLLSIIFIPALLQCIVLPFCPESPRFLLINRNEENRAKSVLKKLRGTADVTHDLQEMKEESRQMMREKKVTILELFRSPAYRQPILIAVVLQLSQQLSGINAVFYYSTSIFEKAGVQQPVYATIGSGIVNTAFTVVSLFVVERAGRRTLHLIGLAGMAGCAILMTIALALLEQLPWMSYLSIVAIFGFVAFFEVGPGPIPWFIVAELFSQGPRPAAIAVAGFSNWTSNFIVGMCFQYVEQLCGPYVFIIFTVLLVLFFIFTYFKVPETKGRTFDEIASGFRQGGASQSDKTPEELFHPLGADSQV

| SMILES | inhibition |
| --- | --- |
| Cc1cnc(N2CCN(CC3CCN(C)CC3)CC2)nc1Oc1ccc(-n2ccnc2)cc1 | 4.68% |
| Brc1ccccc1CNc1ccnc(NCCn2ccnc2)n1 | -0.91% |
| Cc1nc(-c2cccc(C(=O)N(Cc3cncn3Cc3cccc(C(F)(F)F)c3)CC3CC3)c2)cs1 | 2.11% |
| c1ccc(C2CCC(N3CCC(N4CCN(c5ccccc5)CC4)CC3)CC2)cc1 (centres undefined) | 5.35% |
| O=C(/C=C/c1ccc([N+](=O)[O-])cc1)N1CCC(CCN2CCC(c3c[nH]c4ccccc34)CC2)CC1 | 2.33% |
| Cc1cc(N2CCCC2)nc(Nc2ccc(NC(=O)c3ccccc3)cc2)n1 | 1.14% |
| Clc1ccc(Cc2nc3ccccc3[nH]2)cc1Cl | 4.81% |
| COc1cc(OC)c(NC(=O)Nc2ccnc3ccccc23)cc1Cl | 9.23% |
| N#Cc1c(N2CCN(c3ccc(F)cc3)CC2)nc(N)c2c(N)nc3c(c12)CC(=O)N3C1CC1 | -2.19% |
| Cc1ccc(CNC(=O)[C@H](CC(C)C)Nc2cc(C)nc(NCc3ccccc3C)n2)cc1 | 4.3% |
| CN1CCN(c2cccc(-c3nnc(-c4cccc(OCC(=O)NCc5ccc(C(F)(F)F)cc5)c4)o3)c2)CC1 | 1.77% |
| O=C(CCNc1ccnc(NCCc2ccc(F)cc2)n1)Nc1ccccc1 | 3.86% |
| COc1ccc(-c2cncc3ccc(C(=O)NCc4ccncc4)nc23)cc1 | 6.53% |
| CCCCC(NCC)c1ccc(OCCOc2ccc(C(CCCC)NCC)cc2)cc1 (centres undefined) | 81.2% |
| O=C(Nc1ccc(OC2CCN(Cc3ccc(F)cc3)C2)c(Cl)c1)c1ccccc1 (centres undefined) | 8.62% |
| Fc1ccc2[nH]c3c(NCCCN4CCOCC4)ncnc3c2c1 | 1.79% |
| CCc1c[nH]c2c(N3CCCC3=O)cc(C(=O)N[C@@H](Cc3ccccc3)[C@H](O)CNC(C)(C)c3cccc(C(F)(F)F)c3)cc12 | -1.29% |
| CC(=O)Nc1ccc(CN(Cc2cccc(OC(C)(C)C)c2)Cc2ccc3c(c2)OCCO3)cc1 | 4.55% |
| Cc1ccc(OC2CCN(c3ccc(C(=O)NC4CC4)cn3)CC2)cc1 | 0.24% |
| Cc1cccc(-c2nc3[nH]c(=O)cc(NC(=O)C(C)C)n3n2)c1 | -2.8% |
| Cc1ccccc1N1CCN(c2ccc(C(=O)Nc3ccccc3)cn2)CC1 | 9.19% |
| Cn1cncc1C(=O)Nc1cccc(-c2cccc(-c3nc4cc(F)ccc4[nH]3)c2)c1 | 4% |
| CN(C)c1ccc(CN2CCC(NC(=O)c3ccc(-c4cccc(F)c4)s3)CC2)cc1 | 4.53% |
| Cc1cccc(NC(c2cccs2)c2c(NC(=O)c3ccccc3)sc(C)c2C)n1 (centres undefined) | 6.21% |

From ChEMBL document CHEMBL3433997, “St. Jude Leishmania screening dataset” (2016)
